According to PubChem BioAssay (NCI):
Compounds without any hit were thinned out: in the full panel of roughly 83,000, 20% have a hit.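 Note: values are percent growth. 100 is the growth of untreated cells, values between 100 and 0 indicate rising inhibition; between -100 and 0 indicates cell death.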 Active and inactive are the calls of the source.

These molecules were tested on LOX IMVI melanoma (assay: NCI-60 one-dose screen, 48 h (100 = growth as untreated, 0 = no growth, -100 = all killed)). Conditions: 10 µM.
Description: Growth inhibition of the LOX IMVI human tumor cell line is measured as a screen for anti-cancer activity. Cells are grown in 96 well plates and exposed to the test compound for 48 hours. Compounds are tested at a single concentration, which is 10^-5 M for most compounds. The reported endpoint is percent growth (GI% or GIPRCNT), where numbers from 0 - 100% represent growth inhibition, and numbers from -100% - 0 represent cell death. For example, a value of 40 represents 60% growth inhibition. A value of 0 means no net growth occurred over the course of the experiment. A value of -40 indicates 40% of cells at the beginning of the experiment died by the end of the experiment. A value of -100 means all cells are dead at the end of the experiment.
NCI-60 Human Tumor Cell Lines Screen was performed using the standard one-dose NCI protocol, which is described in more detail at https://dtp.cancer.gov/discovery_development/nci-60/default.htm.
Compounds with GIPRCNT values below 10 were considered active. Activity score was based on GIPRCNT using the following formula: […]
Score is 0 for GIPRCNT values of 100 or above, 50 for GIPRCNT values of 0, and 100 for GIPRCNT values of -100.

Compound | growth
O=C1/C(=C\c2ccc(Br)cc2)CN(C(=O)c2ccccc2F)C/C1=C\c1ccc(Br)cc1 | -85.5% (active)
CN(C)CCCn1c(=O)c2ccccc2c2cnc3[nH]ccc3c21 | 1.3% (active)
CNc1ccc(CSc2ccc(C)cc2)cc1 | 92.1% (inactive)
COc1cc(-c2nnc(-c3c(-c4ccc(F)cc4)nc4ccccn34)o2)cc(OC)c1OC | 69.7% (inactive)
O=C1Nc2ccccc2C1=NC1CCCCC1 | 87.5% (inactive)
COc1ccc(-c2ccc(-c3ccc(C(=N)N)cn3)o2)cc1 | 61.8% (inactive)
CC(C)(Cl)CCC1=C(Cl)C(=O)c2ccccc2C1=O | 20.6% (inactive)
Clc1nc(Cl)c2c(ncn2C/C=C\Cn2cnc3c(Cl)nc(Cl)nc32)n1 | -94.2% (active)
COc1ccc(-c2nc3ccccn3c2-c2nnc(-c3cc(OC)c(OC)c(OC)c3)o2)cc1 | 78.1% (inactive)
COc1ccc(-c2csc(NC(=O)CSc3nc(C)c(-c4ccccc4)n3Nc3ccccc3)n2)cc1 | 36.8% (inactive)
CCCCCCCCCCCCCCCCN(C(C)c1ccccc1)S(=O)(=O)c1ccc(OC)c(N)c1 (stereo not given) | 91.7% (inactive)
COc1cc(Cl)cc(-c2nn(-c3cccc(NC(=O)Nc4ccc(Cl)c(C(F)(F)F)c4)c3)cc2-c2ccncc2)c1 | 4.81% (active)
O=C1/C(=C\c2ccc(F)cc2)CN(C(=O)c2ccc([N+](=O)[O-])cc2)C/C1=C\c1ccc(F)cc1 | -53.3% (active)
O=C(CNC(=O)OCc1ccccc1)NCC(=O)Oc1ccc([N+](=O)[O-])cc1 | 87.6% (inactive)
Cc1c(Cl)cccc1NC(=O)c1sc2nc3c(cc2c1N)C(=O)CCC3 | 33.3% (inactive)
COc1ccc2c(c1)C(=O)c1c-2c(OCCN(C)C)nc2cc(OC)c(OC)cc12 | -36.6% (active)
Cc1cccc2c1O/C(=C\c1ccc([N+](=O)[O-])o1)C2=O | -83.6% (active)
Clc1ccc(-c2cn(-c3ccccc3)c(-c3ccccc3)n2)c(Cl)c1 | -76.3% (active)
O=C(Nc1cccc(-n2cc(-c3ccncc3)c(-c3ccc(O)c(Cl)c3)n2)c1)Nc1cccc(C(F)(F)F)c1 | 1.13% (active)
COc1cc(C(=O)/C=C/c2cc(-c3cc(OC)c(OC)c(OC)c3)n[nH]2)cc(OC)c1OC | -62.7% (active)

Compound | growth
Cc1cc(C)c(NC(=O)c2sc3nc4c(cc3c2N)C(=O)CCC4)c(C)c1 | 50.6% (inactive)
O=C(Nc1cccc(-n2cc(-c3ccncc3)c(-c3cc(O)cc(Cl)c3)n2)c1)c1cc(C(F)(F)F)cc(C(F)(F)F)c1 | 10.5% (inactive)
N=C(N)c1ccc(-c2ccc(-c3ccco3)o2)cc1 | 56.9% (inactive)
N#CSCC1CC(O)(c2ccccc2)CC(c2ccc(Cl)cc2)O1 (stereo not given) | 13.1% (inactive)
Nc1ccc2c(c1)Cc1cc(N)c(Br)cc1-2 | 96.8% (inactive)
CCCCCCCNc1nc(C=O)ncc1-c1ccc(C(F)(F)F)cc1 | 90.7% (inactive)
Cc1ccc(CC#N)cc1C | 96.7% (inactive)
COc1ccc(OC)c2c1C(=O)CC2C (stereo not given) | 100% (inactive)
CCN(CC)CCC(CNc1c(C)cnc2cc(Cl)ccc12)c1ccc(Cl)c(Cl)c1 (stereo not given) | 37.8% (inactive)
N=C1c2nc3n(c2C(=O)c2nc4n(c21)CCCC4)CCCC3 | -68% (active)
CN(C)CCNC(=O)c1cccn2c(=O)c3cc4ccccc4cc3nc12 | 1.07% (active)
CCOC(=O)c1ccoc1 | 99.6% (inactive)
CC[C@H]1CCC/C=C/[C@@H]2C[C@H](O)C[C@H]2[C@H](O)/C=C/C(=O)O1 | -93.5% (active)
CSCCCNC(=O)c1ccc2c(c1)/C(=C/c1[nH]c(C)cc1C)C(=O)N2 | 32.5% (inactive)
CCCCCCCCCCCCC1C/C=C\CCCC(=O)O1 (stereo not given) | 113% (inactive)
COc1ccc(NC2=NC(C)(CO)CS2)cc1 (stereo not given) | 95.7% (inactive)
Cc1ccc(C)c(C(O)(c2cc(C)ccc2C)C2(O)CCCCC2)c1 | 86.6% (inactive)
ClCCOCCn1cnc2c(Cl)nc(Cl)nc21 | -13.9% (active)
O=C(Nc1ccccc1)Nc1cccc(-n2cc(-c3ccncc3)c(-c3ccc(O)c(Cl)c3)n2)c1 | 47.7% (inactive)
CS(=O)(=O)Nc1cccc(-c2cc(-c3ccccc3Cl)c(C#N)c(N)n2)c1 | 43.7% (inactive)
